# Bioassay records from PubChem BioAssay.
# This excerpt belongs to a sample that is enriched for hits.
# HT1080-NT tox: kills 2HG-producing HT-1080-NT fibrosarcoma cells. HT-1080-NT fibrosarcoma viability, CellTiter-Glo ATP luminescence, 48 h. Potency, µM (doses to about 46.1 µM), hits mostly cytotoxic. 360,000 compounds, 1.6% hits. AID 686970;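 further: NT is the 2HG producing partner of a matched IDH1 knockdown line; nearly all actives have a fitted effect of over 55% in size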
#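 Viability by CellTiter-Glo luminescence after 48 h compound exposure at 37C of HT-1080-NT cells (750/well, RPMI, 5% FBS). % activity scaled between DMSO wells and medium-only wells, then curve-fitted and categorized by curve class.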
# HT1080 IDH1KD tx: toxicity to HT-1080 IDH1 knockdown cells (counter line); Potency, µM (doses to about 46.1 µM), actives largely listed as cytotoxic; HT-1080 IDH1 knockdown viability, ATP luminescence, 48 h; 360,000 compounds, 2% hits; AID 686971
#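 Luminescent ATP read-out (CellTiter-Glo, 10 min at room temperature) after 48 h compound exposure at 37 °C gave viability of IDH1-knockdown HT-1080 cells. Activity was normalised to DMSO and cell-free wells, then fitted as concentration-response curves.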
# TDP1 cell CPT: DT40-hTDP1 cell growth loss with CPT; 420,000 compounds, 12% hits; Potency, µM (series often up to 46.2 µM), hits mostly inhibitors; chicken DT40 Tdp1-/-;hTDP1 cells + 20 nM CPT, ATP luminescence, 48 h; further: nearly all actives have a fitted effect of over 55% in size
#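 Chicken DT40 Tdp1-/- cells complemented with human TDP1, 400 cells/well, exposed to compounds plus 20 nM camptothecin for at least 48 h at 37 C; viability read as ATP content by CellTiter-Glo luminescence.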
# IL1B secr inh: inhibitors of inflammasome signaling (IL-1 beta secretion); 360,000 compounds, 4.7% hits; THP-1 LPS/ATP IL-1B secretion, AlphaLISA, 16 h; hits give low values; activity change, % at 57.5 µM; in the data active means activity change below about -50%; inconclusive means mostly about -30% to -49%
#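 THP-1 cells pretreated 1 hr with compounds (up to 57.5 uM final), then stimulated with LPS (250 ng/mL final) plus ATP (1.25 mM final); secreted IL-1B measured by AlphaLISA after 16 hr, decreased signal indicating inhibition.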
# TDP1 cell noCPT: qHTS for Inhibitors of human tyrosyl-DNA phosphodiesterase 1 (TDP1): qHTS in cells in absence of CPT. DT40 Tdp1-/- hTDP1 cells, no CPT, ATP luminescence, 48 h. Potency, µM (titrated, usually from 46.2 µM), usual class: inhibitors. AID 686978, 2013. 420,000 compounds, 15% hits; further: nearly all actives have a fitted effect of over 55% in size
#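 Growth of hTDP1-complemented DT40 Tdp1-knockout cells is measured by ATP luminescence after at least 48 hr compound exposure at 37 °C, with DMSO substituting for the 20 nM CPT used in the parallel screen.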
# 12-LOX inh: inhibitors of human 12S-lipoxygenase ALOX12. Potency, µM (titrated, usually from 108 µM), usual class: inhibitors. purified 12hLO, xylenol orange hydroperoxide absorbance. P18054. AID 1671190. 580,000 compounds, 1.1% hits
# Target sequence (P18054 whole entry, looked up): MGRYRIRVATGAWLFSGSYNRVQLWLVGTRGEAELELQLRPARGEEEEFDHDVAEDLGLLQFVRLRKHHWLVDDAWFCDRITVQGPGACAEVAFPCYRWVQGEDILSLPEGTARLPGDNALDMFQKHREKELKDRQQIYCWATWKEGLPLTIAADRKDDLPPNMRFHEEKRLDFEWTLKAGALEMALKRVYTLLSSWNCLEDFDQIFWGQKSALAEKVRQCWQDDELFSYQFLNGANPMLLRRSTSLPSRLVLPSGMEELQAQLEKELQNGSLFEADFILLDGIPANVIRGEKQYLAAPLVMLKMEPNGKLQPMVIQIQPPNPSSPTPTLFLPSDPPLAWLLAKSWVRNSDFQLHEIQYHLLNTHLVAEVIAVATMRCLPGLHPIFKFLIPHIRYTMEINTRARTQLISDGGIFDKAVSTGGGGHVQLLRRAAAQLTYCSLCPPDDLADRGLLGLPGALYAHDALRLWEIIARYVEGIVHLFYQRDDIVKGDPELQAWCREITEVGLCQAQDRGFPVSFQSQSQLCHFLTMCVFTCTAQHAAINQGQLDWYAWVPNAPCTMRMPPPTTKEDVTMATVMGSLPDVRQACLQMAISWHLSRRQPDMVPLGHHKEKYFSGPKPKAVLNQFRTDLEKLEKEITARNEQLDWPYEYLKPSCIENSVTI
#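 Purified human 12hLO at 150 nM in 25 mM Hepes, 0.01% Triton X-100, pH 7.0, preincubated 15 min at room temperature with compound. Reaction started with 40 uM arachidonic acid, 30 min at room temperature. Hydroperoxide measured by Fe-xylenol orange, 573/405 nm absorbance ratio.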
# Numbers stand for hits; . = inactive; ? = inconclusive; / = no result given; [ ] = remark or other dose. Unless noted, the call rests on the fitted dose curve; in most records, active means well fitted curve in the direction sought with a large enough effect; inconclusive means small, poorly fitted or top-dose-only effect, or another doubt; inactive means no such curve, though single readings can be large; an effect the other way counts as inactive or inconclusive.
SMILES,HT1080-NT tox,HT1080 IDH1KD tx,TDP1 cell CPT,IL1B secr inh,TDP1 cell noCPT,12-LOX inh
CC(C)(C)[C@H]1C=C(C(=O)N2CCN(Cc3ccc4c(c3)OCO4)CC2)O[C@@H](OCc2ccc(CO)cc2)C1,.,.,21µM,-61,18µM,.
COc1ccccc1N1CCN(CCCCOc2cccc3ccccc23)CC1,?,16µM,18µM,-57,9.2µM,?
COc1ccc(OC)c(NC(=O)CSc2nnc3ccc4ccccc4n23)c1,/,/,?,/,21µM,.
C=CC1=C2C=C(C3CC3)N(CCCN(CC)CC)C=C2C(=O)C(C)(OC(=O)c2ccco2)C1=O (stereo not drawn),.,.,.,.,.,?
NC(=NCCc1c[nH]c2ccccc12)NC(=O)c1ccc(Cl)cc1,?,?,?,.,.,40µM
C=CCNC(=O)[C@@H]1Cc2cn(Cc3c(C)noc3C)c3cccc(c23)[C@H](CC(C)C)N1,/,/,/,/,/,.
O=C(NCCOc1ccccc1F)c1cccc(S(=O)(=O)N2CCN(c3ccccc3)CC2)c1,.,.,?,.,25.9µM,.
CCN(CC)S(=O)(=O)c1cccc(C(=O)Nc2cc(C)nn2-c2ccccc2)c1,.,.,.,.,?,.
COc1ccc(-c2cc(C(=O)Nc3cc(OC)c(OC)c(OC)c3)no2)cc1,.,.,?,.,.,.
CCc1cccc(C)c1Nc1c(-c2ccc(N3CCOCC3)cc2)nc2ncccn12,/,/,23.1µM,/,23.1µM,?
NC(=NCc1ccccc1)NC(=O)c1nc(Cl)c(N)nc1N,?,?,10.3µM,-60.7,23.1µM,?
CCN1CCN(S(=O)(=O)c2ccc(Cl)c(C(=O)N(CCc3ccccc3)Cc3ccccc3)c2)CC1,?,?,23µM,.,23µM,?
O=C(C=Cc1ccco1)c1ccc2ccccc2c1,.,?,?,-64.8,?,17.8µM
COc1cccc(N2CCN(CC(=O)N3CCN(S(=O)(=O)c4ccc(Cl)cc4)CC3)CC2)c1,.,.,?,.,18.4µM,.
COc1ccc(C(=O)N2CCN(C(=O)N3CC4CC(C3)[C@H]3CCCC(=O)N3C4)CC2)cc1 (stereo partly drawn),/,/,/,/,/,.
Clc1ccc(-c2nnc3n2CCN(CC2CCCCC2)C3)cc1,/,/,/,/,/,.[6.33 µM]
Cc1ccc(C(=O)N2CCn3c(nnc3C(=O)NCC3CC3)C2)cc1F,/,/,/,/,/,.
Cc1nc2sc(C(N)=O)c(N)c2c2c1CCCC2,.,.,?,-95,?,.
O=C(CCS(=O)(=O)c1ccc(Cl)cc1)N1CCN(c2ccc(F)cc2)CC1,.,.,14.6µM,.,18.4µM,.
Cc1cccc(C(=O)N2c3ncnn3C3(CCCCC3)[C@@H]3CCCC[C@@H]32)c1,/,/,?,/,23.1µM,.
COc1ccc(C)cc1NC(=O)CSc1ccc(-c2sc(C)nc2C)nn1,.,.,13µM,?,?,.
CCCSc1ccc([C@@H]2[C@H]3C(=O)N(C)C(=O)[C@H]3[C@]3(C(=O)OC)CCCN23)cc1OC,.,.,.,.,.,?
C=CCN(c1ccccc1)S(=O)(=O)c1cccc(C(=O)NC2CCN(Cc3ccccc3)CC2)c1,.,.,13µM,-53.6,18.4µM,.
CN(CC(=O)Nc1ccc(Cl)c(C(F)(F)F)c1)C(=O)C1CCN(C(=O)c2ccc(Cl)cc2)CC1,?,?,?,?,?,.
COC(=O)c1ccc(N2NC(=O)/C(=C/c3cc(OC)c(OC)c(OC)c3)C2=O)cc1,.,.,.,.,.,?
SMILES,HT1080-NT tox,HT1080 IDH1KD tx,TDP1 cell CPT,IL1B secr inh,TDP1 cell noCPT,12-LOX inh
CC(=O)N1CCCc2cc(S(=O)(=O)NCc3ccc(C)cc3)ccc21,.,.,?,.,13µM,.
CC(C)(C)c1cnnn1-c1ccc(NC(=O)c2ccc(Br)o2)cc1,.[9.24 µM],.,.,.,.,.
CCN(CC)S(=O)(=O)c1cc(N2C(=O)CCS2(=O)=O)ccc1OC,/,/,/,/,/,.
Cc1cccc(C)c1Nc1c(-c2ccc(N3CCOCC3)cc2)nc2cnccn12,.,.,?,.,18µM,.
Cc1cccc(Cn2c(=O)n(CC3CCC(C(=O)N4CCOCC4)CC3)c(=O)c3sccc32)c1 (stereo not drawn),/,/,23.1µM,/,18.4µM,.
COc1ccc(N2CCN(C(c3nnnn3CCc3ccccc3)C(C)C)CC2)cc1 (stereo not drawn),.,.,13µM,.,18µM,.
